# Experimental data from PMC12431657, “Discovery and mechanistic insights of dibenzoylmethane as a broad spectrum inhibitor of coronavirus” (PLOS Pathogens, 2025).
# Read-outs that look alike come from different tables or passages of the source. Screen size: about 3,300 compounds; about 95 (3%) showed an effect of 50% or more. The entries come from a sample that favours strong results as a whole.
# System: HCoV-229E
# Design: species or system Huh-7; HTS, protection from HCoV-229E induced cell death, luminescent cell viability (CellCounting-Lite 2.0), inhibition rate
# Conditions: 24 h post infection, 1 h compound pre-incubation, 10 µM, inhibitor
Structure (SMILES),229E Inhibition rate [%],"229E Inhibition rate (229E Inhibition rate, 24 h) [%]"
C=C(C)[C@H](CC=C(C)C)Cc1c(O)cc(O)c2c1O[C@H](c1ccc(O)cc1O)CC2=O [sophoraflavanone G],75.7,–
CC1(C)CC[C@]2(C(=O)O[C@@H]3O[C@H](CO[C@@H]4O[C@H](CO)[C@@H](O)[C@H](O)[C@H]4O)[C@@H](O)[C@H](O)[C@H]3O)CC[C@]3(C)C(=CC[C@@H]4[C@@]5(C)CC[C@H](O[C@@H]6OC[C@H](O)[C@H](O)[C@H]6O)[C@@](C)(CO)[C@@H]5CC[C@]43C)[C@@H]2C1 [Asperosaponin VI],56.6,–
CC1(C)[C@@H](O[C@H]2O[C@H](C(=O)O)[C@@H](O)[C@H](O)[C@H]2O[C@@H]2O[C@H](C(=O)O)[C@@H](O)[C@H](O)[C@H]2O)CC[C@]2(C)[C@H]3C(=O)C=C4[C@@H]5C[C@@](C)(C(=O)O)CC[C@]5(C)CC[C@@]4(C)[C@]3(C)CC[C@@H]12 [Diammonium Glycyrrhizinate],–,0
Nc1ccccc1S(=O)(=O)O [2-Aminobenzenesulfonic acid],0,–
O=C(/C=C/c1ccc(O)cc1)c1ccc(O[C@@H]2O[C@H](CO)[C@@H](O)[C@H](O)[C@H]2O)cc1O [Neoisoliquiritin],24.9,–
CCCCC[C@H](O)CC(=O)CCc1ccc(O)c(OC)c1 [[6]-Gingerol],52.8,–
O=C(O)/C=C/c1ccccc1 [Cinnamic acid],–,21
Cc1cc(O)cc2c1O[C@](C)(CCC[C@H](C)CCC[C@H](C)CCCC(C)C)CC2 [Delta-Tocopherol],8.2,–
Cc1ncc(C[n+]2csc(CCOP(=O)(O)O)c2C)c(N)n1 [Thiamine monophosphate (chloride) (dihydrate)],12.1,–
COc1cc([C@@H]2c3cc4c(cc3[C@@H]3OC[C@H]2[C@@H]3CO)OCO4)cc(OC)c1OC [Neoanhydropodophyllol],9.1,–
C[C@H]1CC[C@@]2(OC1)O[C@H]1C[C@H]3[C@@H]4CC=C5C[C@@H](O[C@@H]6O[C@H](CO)[C@@H](O)[C@H](O[C@@H]7OC[C@@H](O)[C@H](O)[C@H]7O)[C@H]6O[C@@H]6O[C@@H](C)[C@H](O)[C@@H](O)[C@H]6O)CC[C@]5(C)[C@H]4CC[C@]3(C)[C@H]1[C@@H]2C [Liriope muscari baily saponins C],31,–
O=C(/C=C/c1ccc(O)c(O)c1)O[C@@H]1CC(C(=O)O)=C[C@@H](O)[C@H]1O [5-O-Caffeoylshikimic acid],12,–
C/C=C(/C)C(=O)O[C@@H]1[C@H](OC(=O)CC(C)C)c2c(ccc3ccc(=O)oc23)OC1(C)C [Praeruptorin C],32.9,–
COc1ccc2c3c1O[C@H]1C[C@@H](O)CC[C@]31CCN(C)C2 [Lycoramine],33.8,–
CCC/C=C1\OC(=O)C2=C1CC[C@H]1[C@H]3C=C4C(=O)O/C(=C\CCC)[C@@]4(CC3)[C@@H]21 [Levistolide A],60.4,–
Cc1ncc(CO)c(C(=O)O)c1O [4-Pyridoxic acid],22.7,–
COc1cc(O)c2c(=O)cc(-c3ccc(OC)c(-c4c(O)cc(O)c5c(=O)cc(-c6ccc(O)cc6)oc45)c3)oc2c1 [Ginkgetin],64.4,–
COc1ccc(C(=O)O)cc1O [Isovanillic acid],0,–
CC(=O)c1ccc(O)c(C)c1 [4'-Hydroxy-3'-methylacetophenone],11.7,–
C=C1C[C@@]23CC[C@H]4[C@@](C)(CCC[C@@]4(C)C(=O)O)[C@@H]2CC[C@@H]1C3 [Kaurenoic acid],8.8,–

Structure (SMILES),229E Inhibition rate [%],"229E Inhibition rate (229E Inhibition rate, 24 h) [%]"
O=c1cc(-c2ccccc2)c2cc(O)c(O)cc2o1 [Nordalbergin],17.6,–
CO[C@@H]1[C@@H](OC)[C@H](C)[C@@](O)(CC(=O)O)O[C@H]1[C@H](C)[C@H]1O[C@@]2(CC[C@@](C)([C@H]3CC[C@@](C)([C@@H]4O[C@@H]([C@H]5O[C@](C)(O)[C@H](C)C[C@@H]5C)C[C@@H]4O[C@@H]4C[C@H](OC)[C@@H](OC)[C@H](C)O4)O3)O2)C[C@H](O)[C@H]1C [Maduramicin (ammonium)],3.4,–
CC1(C)Oc2cc3oc(-c4cc(O)cc(O[C@@H]5OC[C@@H](O)[C@H](O)[C@H]5O)c4)cc3cc2CC1O (stereo partly drawn) [Mulberroside C],0,–
O=C(O)[C@H]1O[C@@H](Oc2cc(O)c3c(=O)cc(-c4ccc(O)c(O)c4)oc3c2)[C@H](O)[C@@H](O)[C@@H]1O [Luteolin 7-O-glucuronide],11.2,–
CC(=O)OCCC(C)CCC=C(C)C (stereo not drawn) [Citronellyl acetate],16.2,–
COc1ccc(CC(=O)O)cc1 [2-(4-Methoxyphenyl)acetic acid],0,–
COc1cc(-c2coc3cc4c(c(OC)c3c2=O)OCO4)cc(OC)c1OC [Irisflorentin],11.3,–
O=C(O)C(O)Cc1ccccc1 (racemic) [DL-3-Phenyllactic acid],22.4,–
C=C1[C@H]2C[C@H]2[C@]2(C)Cc3occ(C)c3[C@H](O)[C@@H]12 [Lindenenol],28.5,–
C[C@@H]1CC[C@]2(C(=O)O[C@@H]3O[C@H](CO)[C@@H](O)[C@H](O)[C@H]3O)CC[C@]3(C)C(=CC[C@@H]4[C@@]5(C)CC[C@H](O)[C@](C)(C(=O)O)[C@@H]5CC[C@]43C)[C@@H]2[C@]1(C)O [Ilexsaponin A],58.5,–
C/C=C(/C)C(=O)O[C@H]1[C@@H](OC(=O)CC(C)C)c2c(ccc3ccc(=O)oc23)OC1(C)C [Praeruptorin E],43.4,–
C/C=C(/C)C(=O)O[C@@H]1c2c(ccc3ccc(=O)oc23)OC(C)(C)[C@@H]1OC(C)=O [Pteryxin],4.8,–
O=C(/C=C/c1ccc(O[C@@H]2O[C@H](CO)[C@@H](O)[C@H](O)[C@H]2O)cc1)c1ccc(O)cc1O [Isoliquiritin],27.7,–
O=C(O)C(O)Cc1cc2ccccc2[nH]1 (stereo not drawn) [Indolelactic acid],16.7,–
Oc1ccc([C@H]2COc3cc(O)ccc3C2)cc1 [(-)-(S)-Equol],8.5,–
CC(=O)OC/C1=C/C[C@H]2[C@@H](/C=C(\C)C(=O)[C@@]3(OC(C)=O)C[C@H](C)[C@H](OC(=O)c4ccccc4)[C@@H]3[C@H]1OC(C)=O)C2(C)C [Euphorbia factor L7b],41.1,–
C/C=C(\C)C(=O)OC1c2c(ccc3ccc(=O)oc23)OC(C)(C)C1OC(=O)/C(C)=C/C (stereo not drawn) [Praeruptorin B],53.9,–
O=c1cc(-c2ccc(O)cc2)oc2cc(O)cc(O)c12 [Apigenin],55.5,–
C[C@@H]1O[C@@H](O[C@H]2[C@H](O[C@H]3CC[C@@]4(C)[C@@H](CC[C@]5(C)[C@@H]4CC=C4[C@@H]6CC(C)(C)CC[C@]6(C(=O)O[C@@H]6O[C@H](CO[C@@H]7O[C@H](CO)[C@@H](O)[C@H](O)[C@H]7O)[C@@H](O)[C@H](O)[C@H]6O)CC[C@]45C)[C@]3(C)CO)OC[C@H](O)[C@@H]2O)[C@H](O)[C@H](O)[C@H]1O [Dipsacoside B],11.1,–
CC1(C)C=Cc2c(ccc3c2OC[C@@H](c2ccc(O)cc2O)C3)O1 [Glabridin],54.3,–

Structure (SMILES),229E Inhibition rate [%],"229E Inhibition rate (229E Inhibition rate, 24 h) [%]"
COc1ccc2cc3[n+](cc2c1OC)CCc1cc2c(cc1-3)OCO2 [Berberine (chloride hydrate)],–,34
Cc1cc(C(=O)O)ccc1O [4-Hydroxy-3-methylbenzoic acid],61.9,–
C=C[C@](C)(O)CC[C@@H]1[C@@]2(C)CCCC(C)(C)[C@@H]2CC[C@@]1(C)O [Sclareol],19.3,–
O=C(O)C1CSSC1 [Asparagusic acid],15.6,–
CC/C=C/CC1C(=O)CCC1CC(=O)OC (stereo not drawn) [Methyl 2-(3-oxo-2-(pent-2-en-1-yl)cyclopentyl)acetate],22,–
CCCCCC(C)C(=O)O (stereo not drawn) [2-Methylheptanoic acid],47.5,–
COc1cc([C@H]2OC[C@H]3[C@@H]2CO[C@@H]3c2ccc(O[C@@H]3O[C@H](CO)[C@@H](O)[C@H](O)[C@H]3O)c(OC)c2)ccc1O[C@@H]1O[C@H](CO)[C@@H](O)[C@H](O)[C@H]1O [Pinoresinol Diglucoside],23.6,–
COc1cc(C(C)=O)ccc1O [Apocynin],5.3,–
CO[C@H]([C@H](C)[C@H]1O[C@@]2(CC[C@@](C)([C@H]3CC[C@@](C)([C@@H]4O[C@@H]([C@H]5O[C@@](O)(CO)[C@H](C)C[C@@H]5C)C[C@@H]4C)O3)O2)C[C@H](O)[C@H]1C)[C@H](C)C(=O)O [Monensin B],55.3,–
COc1c2ccoc2c(O)c2oc(=O)ccc12 [8-Hydroxybergapten],7.9,–
O=C(O)Cc1ccccc1O [2-Hydroxyphenylacetic acid],12.4,–
O=c1cc(-c2ccccc2)oc2cc(O)cc(O)c12 [Chrysin],0,–
NCc1ccccc1O [o-Hydroxybenzylamine],9.2,–
C=C1C(=O)O[C@@H]2/C=C(\C)[C@@H](OC(C)=O)C/C=C(\COC(C)=O)C[C@@H](OC(=O)/C(C)=C/CO)[C@@H]12 [Eupalinolide A],–,35.1
COc1cc(CNC(=O)CCCCCCCC(C)C)ccc1O [Homodihydrocapsaicin I],33,–
CC(=O)OC[C@H]1O[C@@H](O[C@@H]2[C@@H](O)[C@H](O[C@@H]3[C@H](O)C(C)(C)C[C@H]4C5=CC[C@@H]6[C@@]7(C)CC[C@H](O[C@@H]8O[C@H](C(=O)O)[C@@H](O)[C@H](O)[C@H]8O[C@@H]8O[C@H](CO)[C@H](O)[C@H](O)[C@H]8O[C@@H]8O[C@H](CO)[C@@H](O)[C@H](O)[C@H]8O)[C@](C)(CO)[C@@H]7CC[C@@]6(C)[C@]5(C)CC[C@@]34C)OC[C@@H]2O)[C@H](OC(C)=O)[C@@H](OC(C)=O)[C@@H]1OC(C)=O [Soyasaponin Ab],46.7,–
CC1=CC(=O)[C@@H]2C[C@H]1C2(C)C [Verbenone],0,–
c1cc2c(cc1[C@H]1OC[C@H]3[C@@H]1CO[C@@H]3c1ccc3c(c1)OCO3)OCO2 [Sesamin],15.4,–
O=C(/C=C/c1ccc(O)c(O)c1/C=C/c1ccc(O)c(O)c1)O[C@H](Cc1ccc(O)c(O)c1)C(=O)O [Salvianolic acid A],17.8,–
CCC(O)CC [3-Pentanol],19,–
